# Inconclusive results are not listed. Activity calls are given as the source filed them. Calls come from the whole dose curve; as a rule, active = well fitted inhibition curve with a large enough effect; inconclusive = small, poorly fitted or top-dose-only effect; inactive = flat fitted curve, though single readings scatter.
# Target: Luciferin 4-monooxygenase (Photinus pyralis) (UniProt P08659)
# Assay: Biochemical firefly luciferase enzyme assay for NPC (AID 624030);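 note: 0% = DMSO and -100% = full luciferase inhibition by PTC124 control; nearly all actives have a fitted effect of over 70% in size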
# Conditions: purified P. pyralis luciferase, luminescence, 5 min; series mostly up to 58.6 µM; activity change, negative = inhibition: at the top concentration
# From the text: Charcot-Marie-Tooth-Association [CMTA] National Center for Advancing Translational Sciences [NCATS] Charcot-Marie-Tooth (CMT) disease was first characterized by Jean-Martin Charcot and Pierre Marie in France and, independently, by Howard Henry Tooth in England in 1886. CMT is one of the most common inherited neurological diseases, affecting approximately 1 in 2,500 Americans. […] The most prevalent type of CMT is known as CMT1A and caused by a duplication of the PMP22 gene which leads to over-expression of this protein. PMP22 is a glycosylated intrinsic membrane protein accounting for 2-5% of the myelin protein content, and its over-expression results in demyelination and subsequently axonal loss. A pair of cellular transcription-based assays was developed in the S16 rat Schwann cell lines (Hai, M., et al., 2002) stably transfected with orthogonal reporters - firefly luciferase (Fluc) and beta-lactamase (beta-Lac) - whose expression is driven by an intronic regulatory element of the PMP22 gene (Jones, E.A., et al., 2011) to recapitulate endogenous expression of PMP22. A comprehensive library of approved drugs, the NCGC Pharmaceutical Collection (Huang, R., et al., 2011), was screened in the cross-validating platform of the orthogonal reporter assays to identify drug modulators inhibitory towards PMP22 expression. A set of counter-screens was devised to address non-specific activity of the library. An ATP-dependent CellTiter-Glo assay (developed by Promega Corp) was utilized to control cell viability. In addition, biochemical Fluc enzyme assay was performed to assess direct inhibition of the Fluc enzymatic activity. References Hai, M., Muja, N., DeVries, G.H., Quarles, R.H. and Patel, P.I. Comparative analysis of Schwann cell lines as model systems for myelin gene transcription studies. J Neurosci Res, 2002. 69(4): pp 497-508 Huang, R., Southall, N., Wang, Y., Yasgar A., Shinn P., Jadhav, A. , Nguyen, D.-T. and Austin, C.P., The NCGC pharmaceutical collection: a comprehensive resource of clinically approved drugs enabling repurposing and chemical genomics. Sci Transl Med, 2011. 3(80): p. 80ps16.
# Compounds were transferred to the plates in 23nl, and one microliter/well luciferase enzyme-buffer solution (10 nM P. pyralis luciferase and 50 mM Tris Acetate final concentrations) was dispensed yielding a final reaction volume of […]. Luciferase luminescence was measured by a ViewLux plate reader within 5 minutes of enzyme-buffer addition. The % activity was determined by normalizing to the average readings of PTC124 (a positive control) relative to DMSO (0% Activity). The concentration-effect curves were then classified based on curve quality (r2), response magnitude and degree of measured activity.
# Chain of Luciferin 4-monooxygenase (Photinus pyralis) (P08659 whole entry, looked up): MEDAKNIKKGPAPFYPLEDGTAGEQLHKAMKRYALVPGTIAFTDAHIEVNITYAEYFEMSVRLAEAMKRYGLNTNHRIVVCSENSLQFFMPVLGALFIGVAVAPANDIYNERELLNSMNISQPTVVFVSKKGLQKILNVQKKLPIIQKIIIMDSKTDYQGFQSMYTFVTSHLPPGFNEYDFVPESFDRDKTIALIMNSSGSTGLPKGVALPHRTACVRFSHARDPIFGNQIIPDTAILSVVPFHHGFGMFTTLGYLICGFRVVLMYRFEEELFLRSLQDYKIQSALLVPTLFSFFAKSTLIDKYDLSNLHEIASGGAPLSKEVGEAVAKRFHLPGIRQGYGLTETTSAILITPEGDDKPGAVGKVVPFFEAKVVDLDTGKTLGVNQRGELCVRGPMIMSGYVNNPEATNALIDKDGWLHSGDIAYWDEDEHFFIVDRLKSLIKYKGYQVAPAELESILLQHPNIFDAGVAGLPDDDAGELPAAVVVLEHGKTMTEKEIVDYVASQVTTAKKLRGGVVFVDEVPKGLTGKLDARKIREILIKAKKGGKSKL
SMILES,"activity change, negative = inhibition",Potency
Cc1ccccc1-n1c(C)nc2ccccc2c1=O,-5.12% [at 123 µM] (inactive),
C[C@H]1CC[C@@H]2[C@@H](C)[C@H]3[C@H](C[C@H]4[C@@H]5CC=C6CC(O[C@@H]7O[C@H](CO)[C@H](O)[C@H](O[C@@H]8O[C@H](CO)[C@@H](O)[C@H](O)[C@H]8O)[C@H]7O[C@H]7O[C@@H](C)[C@H](O)[C@@H](O)[C@H]7O)CC[C@]6(C)[C@H]5CC[C@]34C)N2C1 (stereo not given in full),1.2% (inactive),
O=c1[nH]c(=O)n(Cl)c(=O)n1Cl,-0.873% (inactive),
CCCC(C)C1(CC)C(=O)NC(=O)NC1=O (stereo not given),1.43% (inactive),
C[N+]1(C)CCCCC1COC(=O)C(O)(c1ccccc1)c1ccccc1 (stereo not given),3.98% (inactive),
CC1CCC(C(C)C)C(OC(=O)c2ccccc2N)C1 (stereo not given),-0.526% (inactive),
CNC(C)C(O)c1ccc(O)cc1 (stereo not given),2.1% (inactive),
S=C=S,1.6% (inactive),
[O]=[Cd],0.781% (inactive),
CN1C2CCC1CC(OC(c1ccccc1)c1ccc(Cl)cc1)C2 (stereo not given),14.6% (inactive),
O=C1CCCCC1CN1CCCCC1 (stereo not given),0.091% (inactive),
CCCSP(=O)(OCC)SCCC,1.34% [at 123 µM] (inactive),
CCC1C(C)=NN=C(c2ccc(OC)c(OC)c2)c2cc(OC)c(OC)cc21 (stereo not given),-2.79% (inactive),
O=C(OCCN1CCCCC1)C(O)(c1ccccc1)c1ccccc1,0.818% (inactive),
CC(N)Cc1ccc(O)cc1 (stereo not given),1.14% (inactive),
Clc1ccc(Cl)cc1,-1.76% (inactive),
CN1CCCC(=C(c2cccs2)c2cccs2)C1,-1.5% (inactive),
[N-]=[N+]=CC(=O)OCC(N)C(=O)O (stereo not given),-3.44% (inactive),
CCCCNCC(O)c1ccc(O)cc1 (stereo not given),2.61% (inactive),
O=c1[nH]cc(N(CCCl)CCCl)c(=O)[nH]1,-0.306% (inactive),

SMILES,"activity change, negative = inhibition",Potency
CCOc1ccc2c3c1O[C@H]1[C@@H](O)C=C[C@H]4[C@@H](C2)N(C)CC[C@@]341,0.209% (inactive),
O=C(CS(=O)C(c1ccccc1)c1ccccc1)NO (stereo not given),1.19% (inactive),
CNC1(c2ccccc2Cl)CCCCC1=O (stereo not given),,inactive
Clc1ccccc1Cl,-0.614% (inactive),
O=Cc1ccco1,0.409% (inactive),
COc1ccc(OC)c(C(O)C(C)N)c1 (stereo not given),-0.17% (inactive),
CC(C)[C@@]1(NC(=O)[C@@H]2C[C@@H]3c4cccc5[nH]cc(c45)C[C@H]3N(C)C2)O[C@@]2(O)[C@@H]3CCCN3C(=O)[C@H](Cc3ccccc3)N2C1=O,-4.06% (inactive),
CCC(N)Cc1c[nH]c2ccccc12 (stereo not given),-7.46% (inactive),
CCC(C)(S(=O)(=O)CC)S(=O)(=O)CC,-3.13% (inactive),
C[C@@H](Cc1ccccc1)NCCC(c1ccccc1)c1ccccc1,8.66% [at 24.9 µM] (inactive),
CCOP(=O)(OCC)O/C(=C/Cl)c1ccc(Cl)cc1Cl,-3.08% (inactive),
O=C/C=C/c1ccccc1,-13.4% (inactive),
CCCC(C)(COC(N)=O)COC(=O)NC1CC1 (stereo not given),8.37% (inactive),
COc1ccc2c3c1O[C@H]1C(=O)CC[C@H]4[C@@H](C2)N(C)CC[C@]314,1.55% (inactive),
CN1c2ccccc2C(NCCCCCCC(=O)O)c2ccc(Cl)cc2S1(=O)=O (stereo not given),-3.03% (inactive),
C[C@]12CCC(=O)C[C@@H]1CC[C@@H]1[C@@H]2CC[C@]2(C)[C@@H](O)CC[C@@H]12,1.73% (inactive),
ClCC1CO1 (stereo not given),0.549% (inactive),
CCC(=O)O[C@@](Cc1ccccc1)(c1ccccc1)[C@@H](C)CN(C)C,-0.6% [at 24.9 µM] (inactive),
CCCCCl,17.8% (inactive),
Oc1cc(Cl)c(Cl)cc1Cl,-11.5% (inactive),

# Reference: PubChem BioAssay (NCATS)
